Screening data deposited in PubChem BioAssay by National Center for Advancing Translational Sciences (NCATS).
DT40 TDP1 CPT – qHTS for Inhibitors of human tyrosyl-DNA phosphodiesterase 1 (TDP1): qHTS in cells in presence of CPT. chicken DT40 Tdp1-/-;hTDP1 cells + 20 nM CPT, ATP luminescence, 48 h. Potency, µM (doses to about 46.2 µM), without a hit: at the top dose activity change, negative = growth inhibition, hits mostly inhibitors. 12% of 420,000 active. AID 686979, 2013; note: potency is the fitted concentration of half-maximal effect; % is set by controls: 0 for no effect and ±100 for the full control effect; nearly all actives have a fitted effect of over 55% in size
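Chicken DT40 Tdp1-/- cells stably complemented with human TDP1 were seeded at 400 cells/well in medium containing 20 nM camptothecin, exposed to pin-transferred compounds, and grown at 37 °C for at least 48 hr. Viability was read as ATP luminescence.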
TDP1 cell noCPT – qHTS for Inhibitors of human tyrosyl-DNA phosphodiesterase 1 (TDP1): qHTS in cells in absence of CPT. DT40 Tdp1-/- hTDP1 cells, no CPT, ATP luminescence, 48 h. Potency, µM (top dose mostly 46.2 µM), for the others: at the highest dose activity change, negative = growth inhibition, actives largely listed as inhibitors. 15% of 420,000 active; note: potency is the fitted concentration of half-maximal effect; % is set by controls: 0 for no effect and ±100 for the full control effect; nearly all actives have a fitted effect of over 55% in size
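No-CPT arm: Tdp1-/-;hTDP1 DT40 cells (400/well) plus compounds, incubated ≥48 hr at 37 °C. Readout CellTiter-Glo luminescence.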
MCF10A rereplic – A quantitative high throughput screen for small molecules that induce DNA re-replication in MCF 10a normal breast cells; MCF 10A DNA re-replication, Hoechst nuclear intensity, 48 h; 2.9% of 350,000 active; Potency, µM (doses to about 46.1 µM), inactives show at the highest dose activity, positive = re-replication, most hits filed as activators; note: potency is the fitted concentration of half-maximal effect; % of control where 0% means no effect; nearly all actives have a fitted effect of over 50% in size
Chronic BCR inh – qHTS Assay to Find Inhibitors of Chronic Active B-Cell Receptor Signaling; ABC-DLBCL IkBa-CBG/CBR reporter, luminescence ratio, 4 h; Potency, µM (series often up to 46.1 µM), inactives show at the highest dose activity change, negative = inhibition, most hits filed as inhibitors; 0.05% of 340,000 active; active = well fitted inhibition curve with a large enough effect in the signal ratio, with a control signal flat, not every such curve was filed as active; inconclusive = small, poorly fitted or top-dose-only effect, or effect the other way, or a change in a side signal; the % refers to the signal ratio;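 note: potency is the fitted concentration of half-maximal effect; plate controls were basal doxycycline-induced cells for no effect and cells given 10 µM MG132 for full effect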
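Concentration-response series (up to 46 uM) were applied to TMD8 dual-reporter cells for 4 h at 37C with doxycycline. Green/red ratio, after filter-overlap correction, defined %Activity; red signal alone was normalised to basal cells and zero luminescence.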
SW480 rerep – A quantitative high throughput screen for small molecules that induce DNA re-replication in SW480 colon adenocarcinoma cells | AID 624297, 2012 | Potency, µM (doses to about 46.1 µM), for inactives: top-dose re-replication activation, most hits filed as activators | 1.8% of 340,000 active | SW480 DNA re-replication, Hoechst DNA content imaging, 48 h; note: potency is the fitted concentration of half-maximal effect; % of control where 0% means no effect; nearly all actives have a fitted effect of over 55% in size
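250 cells/well; 23 nL cpd via pin tool; 48 hr, 37 C, 5% CO2; Hoechst 40 min; imager read of total nuclear intensity, ex 405/em 500-530 nm.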
IL-1B inflam inh – qHTS for Inhibitors of Inflammasome Signaling: IL-1-beta AlphaLISA Primary Screen | AID 743279, 2014 | 4.7% of 360,000 active | activity change, % at 57.5 µM | THP-1 LPS/ATP IL-1B secretion, AlphaLISA, 16 h; active compounds read low; in the data active = activity change below about -50%; inconclusive = mostly about -30% to -49%; note: % is set by controls: 0 for no effect and ±100 for the full control effect
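THP-1 cells pretreated 1 hr with compounds (up to 57.5 uM final), then stimulated with LPS (250 ng/mL final) plus ATP (1.25 mM final); secreted IL-1B measured by AlphaLISA after 16 hr, decreased signal indicating inhibition.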
Starred values were filed as active, the others as inactive; ? = inconclusive; nt = not tested or not shown; [ ] = another dose, or the depositor's remark. This is a sample that favours compounds with a hit; in the whole collection about 19% have one here. Unless noted, calls come from the whole dose curve; as a rule, active = well fitted curve in the direction sought with a large enough effect; inconclusive = small, poorly fitted or top-dose-only effect, or another doubt; inactive = no such curve, though single readings can be large; an effect the other way counts as inactive or inconclusive.

SMILES | DT40 TDP1 CPT | TDP1 cell noCPT | MCF10A rereplic | Chronic BCR inh | SW480 rerep | IL-1B inflam inh
COc1cc(C(=O)NCc2cccc3ccccc23)ccc1OCc1ccccc1 | ? | ? | -2.1% | 2.7% | -4.2% | ?
CC(C)(C)N1CC(c2nc3ccccc3n2CCOc2ccccc2)CC1=O (configuration not stated) | ? | ? | 0.5% | ? | 0.1% | -18.6
Cc1cccc(NC(=O)c2sc3nc(-c4ccccc4)cn3c2C)c1C | 0.517µM* | ? | nt | nt | nt | nt
Cc1ccc(-c2csc(N/N=C/c3ccco3)n2)cc1 | ? | ? | 25.8% | 11.3% | 1.2% | -5.8
CCN(CC)C(=O)Cn1cnc2sc(C(=O)Nc3cc(OC)c(OC)c(OC)c3)c(C)c2c1=O | ? | 11.6µM* | 0.0% | ? | -1.5% | 7.9
COc1ccc(S(=O)(=O)N2CCCCC2)cc1NC(=O)CCNC(=O)c1ccco1 | -14.5% | -11.1% | -1.6% | 5.0% | 21.2% | 7.3
CCN(CC)C(=O)C1CCN(S(=O)(=O)c2ccc3oc4ccccc4c3c2)CC1 | 20.6µM* | 16.4µM* | 1.5% | 4.1% | -6.3% | ?
Cc1ccc(NC(=O)COc2ccccc2C(N)=O)cc1S(=O)(=O)N1CCCCCC1 | 4.11µM* | 3.66µM* | 9.9% | ? | -14.6% | -55.0*
COc1ccc(N2CCN(C(CNC(=O)c3cccc(Cl)c3)c3cccnc3)CC2)cc1 (configuration not stated) | ? | ? | 1.5% | 2.3% | -3.2% | -10.4
COc1ccc(Nc2c3c(nc4ccc(NC(=O)/C=C/c5cc(OC)c(OC)c(OC)c5)cc24)CCCC3)cc1OC | 1.03µM* | 1.84µM* | nt | nt | nt | nt
CCOC(=O)C1=C(C)Nc2nc3ccccc3n2C1c1ccc(O)cc1 (configuration not stated) | -24.1% | -14.9% | -1.0% | -1.7% | -5.2% | 16.5
CN1CCN(c2ccc(S(=O)(=O)N3CCOCC3)cc2NC(=O)COc2ccc(F)cc2Cl)CC1 | 25.9µM* | ? | -2.7% | ? | ? | -12.7
CN(c1ccccc1)c1ccc(/C=C/[N+](=O)[O-])cc1 | 23.1µM* | 20.6µM* | 7.31µM* | ? | 20.6µM* | -107.4*
Cn1c(=O)[nH]c(=O)c2c1nc(CN1CCN(c3ccccc3F)CC1)n2Cc1ccc(F)cc1 | -25.4% | -26.7% | nt | nt | nt | nt
O=C(O)COc1ccccc1/C=C1\SC(=O)N(Cc2ccc(F)cc2)C1=O | 21.1% | -11.7% | 4.61µM* | -9.8% | -7.5% | -5.5
CCCS(=O)(=O)NC(=O)C1(C)CCN(C(=O)c2ccc(SC(F)(F)F)cc2)C1 (configuration not stated) | 1.5% | -3.2% | nt | nt | nt | 10.8
COc1cc(/C=C(\C#N)c2nc3ccccc3s2)ccc1OCC(=O)Nc1ccccc1 | 5.17µM* | 4.61µM* | 6.51µM* | -7.6% | ? | 34.5
Cc1ccc(S(=O)(=O)NCC(=O)NCc2ccncc2)cc1 | -12.2% | -3.7% | -1.4% | -16.0% | -3.9% | 8.2
CCOC(=O)C1(CC2CC2)CCN(C(=O)c2cc(C)nc3ccc(CC)cc23)CC1 | 20.6µM* | 18.4µM* | 4.9% | -2.7% | 11.5% | -4.9
CCC1(c2ccc(F)cc2)NC(=O)N(CC(=O)NC2CCCC(C)C2C)C1=O (configuration not stated) | ? | ? | -1.8% | 3.5% | 0.1% | -24.6
COC(=O)N/N=C/c1ccc(-c2cccc(Cl)c2)o1 | 2.8% | ? | 3.6% | -11.7% | 0.6% | -5.1
Cc1cccc(OCC(=O)Nc2nccs2)c1C | ? | -28.7% | 1.4% | ? | -0.2% | 49.1
O=C(CN1C(=O)CCc2cc(S(=O)(=O)N3CCOCC3)ccc21)Nc1cccc(Cl)c1 | -27.6% | 3.5% | nt | nt | nt | nt
CN(C)S(=O)(=O)c1ccc(-c2csc(N/N=C/c3ccc(O)cc3)n2)cc1 | 0.92µM* | 0.651µM* | ? | ? | -80.4% | -103.4*
CCc1ccc2c(c1)NC(=O)C2(C)Cc1ccc(C(F)(F)F)nc1 (configuration not stated) | ? | ? | nt | nt | nt | 15.0
SMILES | DT40 TDP1 CPT | TDP1 cell noCPT | MCF10A rereplic | Chronic BCR inh | SW480 rerep | IL-1B inflam inh
O=C(O)c1cccc(NC(=S)N/N=C/c2ccccc2OCc2cccc(Br)c2)c1 | 23.1µM* | ? | ? | ? | 3.1% | 7.0
O=S1(=O)CCOC[C@H](CC2CCCCC2)N1Cc1cccc(Cl)c1 | 14.1µM* | 11.2µM* | 23.3% | ? | 0.0% | 14.8
O=C(NCC(=O)N1CCCC1)c1ccc(Cl)cc1 | -2.5% | -1.6% | -13.9% | 0.3% | 203.8% | -0.6
CSc1cccc(NC(=O)C2CCCN(S(=O)(=O)c3cccs3)C2)c1 (configuration not stated) | ? | 18.4µM* | ? | ? | 0.0% | -17.1
COc1ccc(SC2=C[C@@]3(O)CC[C@@H](O)[C@@](Sc4ccc(OC)cc4)(C2=O)[C@H]3O)cc1 | 23.1µM* | 16.4µM* | nt | nt | nt | 45.0
CCC1(CC(C)C)SC(N)=NC1=O (configuration not stated) | 3.2% | -4.6% | -0.3% | nt | 0.6% | 10.1
OCCC1CN(Cc2nc3ccccc3s2)CCN1CCc1ccccc1 (configuration not stated) | ? | 25.9µM* | 25.8% | ? | -3.4% | -1.6
O=C(Nc1cccc(S(=O)(=O)N2CCCCCC2)c1)c1ccc2ccccc2n1 | ? | 18.4µM* | 12.1% | 14.3% | -6.8% | -9.9
CCOc1cc(CN2CCSCC2)ccc1O | -11.4% | ? | 0.4% | 4.6% | -13.0% | -1.5
O=C1/C(=C\c2cccc(O)c2)SC(=S)N1Cc1ccccc1 | ? | ? | ? | 6.0% | -8.4% | -18.4
COCCn1c(C)cc(C(=O)CSc2cc(C)c3ccc(OC)cc3n2)c1C | ? | 16.4µM* | ? | -1.7% | 14.9% | 6.2
Cc1ccccc1Cn1c(CN2CCN(c3cc(Cl)ccc3C)CC2)nc2c1c(=O)[nH]c(=O)n2C | ? | 13µM* | nt | nt | nt | nt
